{
  "source": "PubChem BioAssay",
  "note": "Activity calls are given as the source filed them. No rule for the calls is given here.",
  "data": [
    {"target": "Pantothenate synthetase (Mycobacterium tuberculosis (strain ATCC 25618 / H37Rv)) (UniProt P9WIL5)", "sequence (P9WIL5 whole entry, looked up)": "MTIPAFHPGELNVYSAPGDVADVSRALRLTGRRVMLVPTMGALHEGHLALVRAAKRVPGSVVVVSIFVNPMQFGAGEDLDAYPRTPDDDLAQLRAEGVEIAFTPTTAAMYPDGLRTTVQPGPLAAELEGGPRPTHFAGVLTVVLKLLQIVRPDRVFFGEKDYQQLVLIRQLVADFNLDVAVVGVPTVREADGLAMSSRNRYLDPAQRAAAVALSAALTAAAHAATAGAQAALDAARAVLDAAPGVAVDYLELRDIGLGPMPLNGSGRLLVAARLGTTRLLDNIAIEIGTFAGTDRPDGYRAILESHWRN", "assay": "Coupled enzyme confirmation of inhibitors against recombinant Mtb PanC (AID 375);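 also: 0% = full reaction with vehicle and 100% = no enzyme background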", "details": "coupled enzyme assay; at 10 µM, active compounds read high", "values": [
      {"smiles": "CCOc1cc(S(=O)(=O)NCc2ccccn2)c(C)cc1C", "inhibition": "0% (inactive)"},
      {"smiles": "O=c1n(CCCN2CCN(c3cccc(Cl)c3)CC2)nc2ccccn12", "inhibition": "0% (inactive)"},
      {"smiles": "Cc1c(C(=O)NCc2cccnc2)oc2ccc(S(=O)(=O)N3CCCCC3)cc12", "inhibition": "0% (inactive)"},
      {"smiles": "O=C(CP(=O)(c1ccccc1)c1ccccc1)N1CCCCC1", "inhibition": "6% (inactive)"},
      {"smiles": "CCN(CC)CCN1C(=O)C(=O)/C(=C(/O)c2c(C)[nH]c(C(=O)OC)c2C)C1c1ccco1", "note": "(stereo not given)", "inhibition": "0% (inactive)"},
      {"smiles": "CCCCC(=O)NCCc1cc2c(C)ccc(C)c2[nH]c1=O", "inhibition": "0% (inactive)"},
      {"smiles": "CC1CCN(C(=O)CCNS(=O)(=O)c2ccccc2)CC1", "inhibition": "3% (inactive)"},
      {"smiles": "Cc1cc2cc(CCNC(=O)CC(C)C)c(=O)[nH]c2cc1C", "inhibition": "9% (inactive)"},
      {"smiles": "Cc1cc(=O)[nH]c(=S)n1-c1ccccc1", "inhibition": "17% (inactive)"},
      {"smiles": "CC(Sc1n[nH]c(=O)[nH]c1=O)C(=O)OCc1ccccc1", "note": "(stereo not given)", "inhibition": "2% (inactive)"},
      {"smiles": "O=C1NC(c2ccccc2)(C(F)(F)F)SC2=CCCCCN12", "note": "(stereo not given)", "inhibition": "0% (inactive)"},
      {"smiles": "Cc1cc(NC(=O)c2ccccc2Oc2ccccc2)no1", "inhibition": "12% (inactive)"},
      {"smiles": "O=C1CC(c2ccsc2)c2cc3c(cc2N1)OCCO3", "note": "(stereo not given)", "inhibition": "0% (inactive)"},
      {"smiles": "Cc1cccc(-n2c(O)c(C=Nc3ccccc3N)c(=O)[nH]c2=O)c1", "inhibition": "0% (inactive)"},
      {"smiles": "O=S(=O)(NCc1ccccn1)c1ccc2c(c1)OCCO2", "inhibition": "0% (inactive)"},
      {"smiles": "COc1cccc(C2C(C(=O)c3cc4ccccc4o3)=C(O)C(=O)N2CCN(C)C)c1OC", "note": "(stereo not given)", "inhibition": "1% (inactive)"},
      {"smiles": "COc1cc(NC(=O)c2cccs2)cc(OC)c1", "inhibition": "0% (inactive)"},
      {"smiles": "CCOC(=O)N1CCN(Cc2nc3c(c(=O)n(C)c(=O)n3C)n2Cc2ccccc2)CC1", "inhibition": "0% (inactive)"},
      {"smiles": "Cn1c(-n2c(-c3ccco3)nc3ccccc3c2=O)nc2ccccc21", "inhibition": "2% (inactive)"},
      {"smiles": "NC(=O)c1nsnc1-c1ccccc1O", "inhibition": "2% (inactive)"},
      {"smiles": "COc1ccc(C2/C(=C(/O)c3ccc(OC(C)C)cc3)C(=O)C(=O)N2CCCN2CCOCC2)cc1", "note": "(stereo not given)", "inhibition": "0% (inactive)"},
      {"smiles": "CC(=O)Nc1c(Cl)n(C(C)=O)c2ccccc12", "inhibition": "7% (inactive)"},
      {"smiles": "COc1ccc(/C(O)=C2/C(=O)C(=O)N(CCCN(C)C)C2c2ccco2)cc1Cl", "note": "(stereo not given)", "inhibition": "0% (inactive)"},
      {"smiles": "CC(OC(=O)C1CC=CCC1C(N)=O)C(Cl)=C(Cl)Cl", "note": "(stereo not given)", "inhibition": "0% (inactive)"},
      {"smiles": "Cc1cc2nc3c(nc2cc1C)C1(C(=O)O)CCC3(C)C1(C)C", "note": "(stereo not given)", "inhibition": "0% (inactive)"},
      {"smiles": "CC(=O)N(C)C1(c2nnnn2CCOC(=O)Nc2cccc3ccccc23)CCCC1", "inhibition": "0% (inactive)"},
      {"smiles": "Cc1oc(-c2ccccc2F)nc1CS(=O)(=O)CC(=O)N1CCCCCC1", "inhibition": "1% (inactive)"},
      {"smiles": "CC1(C)Cc2c(sc3ncnc(N)c23)CO1", "inhibition": "14% (inactive)"},
      {"smiles": "CCOC(=O)c1cc2c(=O)n3cccc(C)c3nc2n(CCOC)c1=NC(=O)c1ccncc1", "inhibition": "0% (inactive)"},
      {"smiles": "CCOC(=O)CCNC(=O)Nc1ccc2nc(C)n(Cc3ccccc3Cl)c(=O)c2c1", "inhibition": "5% (inactive)"},
      {"smiles": "CC1=C(C(=O)OCc2ccccc2)C(c2ccco2)n2ncnc2N1", "note": "(stereo not given)", "inhibition": "0% (inactive)"},
      {"smiles": "CCC(C)(NC(=O)CNC(C)=O)C(=O)NC1CCCCC1", "note": "(stereo not given)", "inhibition": "0% (inactive)"},
      {"smiles": "CCOC(=O)C1CCN(C(=O)c2ccc(Cl)c(Cl)c2)CC1", "inhibition": "8% (inactive)"},
      {"smiles": "CC(=O)c1ccc(OC(=O)c2cccs2)cc1", "inhibition": "0% (inactive)"},
      {"smiles": "CCCS(=O)(=O)N1CCC(C(=O)NCCN2CCCC2)CC1", "inhibition": "0% (inactive)"},
      {"smiles": "COc1ccc(-c2nnc(-c3ccc(N)cc3)o2)cc1", "inhibition": "4% (inactive)"},
      {"smiles": "O=C(CN1CCOCC1)Nc1cccc(C(=O)Nc2cccc(C(F)(F)F)c2)c1", "inhibition": "2% (inactive)"},
      {"smiles": "COc1ccc2c(-c3cccnc3)cc(=O)[nH]c2c1", "inhibition": "6% (inactive)"},
      {"smiles": "Cn1c(CNc2nc(-c3ccccc3)cs2)nnc1SCC(=O)N1CCc2ccccc21", "inhibition": "0% (inactive)"},
      {"smiles": "CCn1c2ccccc2c2cc(NC(=O)CSc3nnc(C4CC4)n3Cc3ccco3)ccc21", "inhibition": "1% (inactive)"}
    ]}
  ]
}
